Measured values as given in PubChem BioAssay (Tox21).
Inconclusive results are not listed. Calls of active or inactive are those of the source. Unless noted, calls come from the whole dose curve; as a rule, active = well fitted curve in the direction sought with a large enough effect in the repeat runs; inconclusive = weak or mixed curves; inactive = no such curve, though single readings can be large; an effect the other way counts as inactive or inconclusive.

How the values were obtained:
[1] = qHTS assay to identify small molecule antagonists of the thyroid receptor (TR) signaling pathway - cell viability counter screen (AID 743064); note: nearly all actives have a fitted effect of over 50% in size; note: potency is the fitted concentration of half-maximal effect
Summary of the method: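 Counter screen for cytotoxicity: compound plus T3 (1 nM final) on GH3.TRE-Luc cells, 23.5 h at 37 °C, then fluorescence viability readout with CellTiter-Fluor.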

[2] = test system: thyroid hormone receptor (rat, GH3 cells); experiment: qHTS assay to identify small molecule agonists of the thyroid receptor (TR) signaling pathway (AID 743066; calls by dose curve)
[3] = qHTS assay to identify small molecule antagonists of the estrogen receptor alpha (ER-alpha) signaling pathway - cell viability counter screen (AID 743074; calls by dose curve;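 note: HEK293 cells carrying ER-alpha-UAS-bla reporter stimulated with 17beta-estradiol; nearly all actives have a fitted effect of over 45% in size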)
[4] = target: Estrogen receptor (Homo sapiens) (UniProt P03372); experiment: qHTS assay to identify small molecule agonists of the estrogen receptor alpha (ER-alpha) signaling pathway (AID 743075; calls by dose curve; note: potency is the fitted concentration of half-maximal effect)
Chain of Estrogen receptor (Homo sapiens) (P03372 whole entry, looked up): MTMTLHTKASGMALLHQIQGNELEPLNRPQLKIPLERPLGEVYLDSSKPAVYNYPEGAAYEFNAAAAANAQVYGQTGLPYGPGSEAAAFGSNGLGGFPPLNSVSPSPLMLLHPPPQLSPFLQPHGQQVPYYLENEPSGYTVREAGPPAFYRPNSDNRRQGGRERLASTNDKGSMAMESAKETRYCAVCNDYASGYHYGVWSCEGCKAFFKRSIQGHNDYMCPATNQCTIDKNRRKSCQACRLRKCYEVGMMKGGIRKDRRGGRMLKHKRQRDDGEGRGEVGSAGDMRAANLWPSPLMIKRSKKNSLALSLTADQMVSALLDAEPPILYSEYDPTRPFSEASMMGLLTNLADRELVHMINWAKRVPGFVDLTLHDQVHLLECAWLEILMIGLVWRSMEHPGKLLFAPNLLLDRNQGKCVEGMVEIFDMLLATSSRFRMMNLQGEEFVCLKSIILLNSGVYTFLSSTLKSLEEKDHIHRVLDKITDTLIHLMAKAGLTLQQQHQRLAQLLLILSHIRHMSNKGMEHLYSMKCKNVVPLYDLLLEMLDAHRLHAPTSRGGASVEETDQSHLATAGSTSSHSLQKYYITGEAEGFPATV

[5] = target: Estrogen receptor (Homo sapiens) (UniProt P03372); experiment: qHTS assay to identify small molecule agonists of the estrogen receptor alpha (ER-alpha) signaling pathway using the BG1 cell line (AID 743079); note: nearly all actives have a fitted effect of over 20% in size; note: potency is the fitted concentration of half-maximal effect
[6] = qHTS assay to identify small molecule antagonists of the estrogen receptor alpha (ER-alpha) signaling pathway using the BG1 cell line (AID 743080; calls by dose curve;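 note: BG1 cells stimulated with 17beta-estradiol alongside compound; nearly all actives have a fitted effect of over 25% in size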; note: potency is the fitted concentration of half-maximal effect)
Summary of the method: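 Readout is ONE-Glo luminescence, taken 30 min at room temperature after reagent addition, preceded by a CellTiter-Fluor viability read; BG1-Luc-4E2 cells had received compound and 17beta-estradiol for 21.5 h at 37 C.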

[7] = qHTS assay to identify small molecule antagonists of the estrogen receptor alpha (ER-alpha) signaling pathway using the BG1 cell line - cell viability counter screen (AID 743081);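 note: compound given together with 17beta-estradiol as the ER stimulus; nearly all actives have a fitted effect of over 45% in size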; note: potency is the fitted concentration of half-maximal effect
Aromatase (Homo sapiens) = Aromatase (Homo sapiens) (UniProt P11511); experiment: qHTS assay to identify aromatase inhibitors (AID 743083); note: nearly all actives have a fitted effect of over 55% in size; note: potency is the fitted concentration of half-maximal effect
Chain of Aromatase (Homo sapiens) (P11511 whole entry, looked up): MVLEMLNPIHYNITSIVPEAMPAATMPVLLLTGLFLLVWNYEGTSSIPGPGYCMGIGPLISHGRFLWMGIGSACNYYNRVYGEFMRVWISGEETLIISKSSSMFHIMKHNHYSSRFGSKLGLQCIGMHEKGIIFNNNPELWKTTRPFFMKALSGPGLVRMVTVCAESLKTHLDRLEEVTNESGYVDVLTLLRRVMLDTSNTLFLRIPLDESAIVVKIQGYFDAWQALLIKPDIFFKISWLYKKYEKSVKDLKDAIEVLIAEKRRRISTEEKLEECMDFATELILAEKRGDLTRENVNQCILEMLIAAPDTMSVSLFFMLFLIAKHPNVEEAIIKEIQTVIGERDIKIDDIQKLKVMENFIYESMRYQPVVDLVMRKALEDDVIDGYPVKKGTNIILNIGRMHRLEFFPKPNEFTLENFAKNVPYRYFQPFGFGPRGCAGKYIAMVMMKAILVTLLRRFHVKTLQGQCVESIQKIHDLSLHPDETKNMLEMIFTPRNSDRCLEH

[8] = target: Estrogen receptor (Homo sapiens) (UniProt P03372); experiment: qHTS assay to identify small molecule antagonists of the estrogen receptor alpha (ER-alpha) signaling pathway (AID 743069; active = well fitted curve in the direction sought with a large enough effect in the signal ratio in the repeat runs, not every such curve was filed as active; the % refers to the signal ratio; note: potency is the fitted concentration of half-maximal effect)
Summary of the method: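 HEK293 ER-alpha-UAS-bla GripTite cells, held overnight in 2% charcoal-stripped FBS, 5,000 cells/well, preincubated 4 h, then compound plus 17beta-estradiol for 18 h at 37C. Beta-lactamase read by LiveBLAzer B/G FRET substrate, 2 h at room temperature.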

[9] = qHTS assay to identify small molecule antagonists of the thyroid receptor (TR) signaling pathway (AID 743065); note: series mostly up to about 70 µM; nearly all actives have a fitted effect of over 55% in size
Summary of the method: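 GH3.TRE-Luc rat pituitary cells (two TREs driving luciferase) were dosed with compound, then stimulated with 1 nM T3 (final) for 23.5 h at 37 C. ONE-Glo luminescence was the read-out, with CellTiter-Fluor fluorescence as the cytotoxicity counter-screen.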

Measured: Potency

CCOC(=O)Cc1cccc2ccccc12
not listed: [8] | [9]
inactive: all other assays above

O=C1OC(CN2CCOCC2)CN1/N=C/c1ccc([N+](=O)[O-])o1 (stereo not drawn)
not listed: [9]
inactive: all other assays above

CC(C)(C)Cl
active: [5] 64.4 µM
not listed: [3] | [9]
inactive: all other assays above

CCC(CC)Nc1ccc(C)c(C)c1
not listed: [9]
inactive: all other assays above

CCOc1ccc(O)cc1
not listed: [8] | [9]
inactive: all other assays above

CO[C@@H]1[C@H](OC(=O)/C=C/C=C/C=C/C=C/C(=O)O)CC[C@]2(CO2)[C@H]1[C@@]1(C)O[C@@H]1CC=C(C)C
not listed: [8] | [9]
inactive: all other assays above

CCOC(=O)NCCOc1ccc(Oc2ccccc2)cc1
active: [8] 38.9 µM [inhibitor] | [6] 61.1 µM
inactive: [9] | [2] | [3] | [7]

CCCNCC(O)COc1ccccc1C(=O)CCc1ccccc1 (stereo not drawn)
active: [1] 29.8 µM
inactive: [3] | [7]

CC[N+](C)(CC)CCOC(=O)C(O)(c1ccccc1)C1CCCCC1 (stereo not drawn)
not listed: [1] | [5]
inactive: all other assays above

O=C(c1ccc(F)cc1)C1CCN(CCn2c(=S)[nH]c3ccccc3c2=O)CC1
inactive: [1] | [2] | [3] | [7] | Aromatase (Homo sapiens)

NCc1ccccc1Sc1ccccc1CO
not listed: [1]
inactive: all other assays above

Cc1c(N)cccc1[N+](=O)[O-]
not listed: [1] | [5] | Aromatase (Homo sapiens)
inactive: all other assays above

C=CCOC(=O)CCC1CCCCC1
inactive: [1] | [2] | [3] | [7] | Aromatase (Homo sapiens)

COc1cccc(N(C)C(=S)Oc2ccc3c(c2)CCCC3)n1
inactive: [1] | [2] | [4] | [7] | Aromatase (Homo sapiens)

Cc1ccc(N=Nc2c(O)c(C(=O)O)cc3ccccc23)c(S(=O)(=O)O)c1
inactive: [2] | [3] | Aromatase (Homo sapiens)
active: [1] 26.5 µM | [7] 16.7 µM

CN1C[C@H]2c3ccccc3Oc3ccc(Cl)cc3[C@@H]2C1
active: [1] 15 µM
not listed: [2] | Aromatase (Homo sapiens) | [9]
inactive: all other assays above

CCCCC(CC)COC(=O)COc1ccc(Cl)cc1Cl (stereo not drawn)
not listed: [1]
inactive: all other assays above

C#Cc1cccc(Nc2ncnc3cc(OCCOC)c(OCCOC)cc23)c1
inactive: [1] | [2] | [4] | [5] | [6]
active: Aromatase (Homo sapiens) 18.8 µM

COC(=O)C1=C(C)NC(COC(N)=O)=C(C(=O)OC(C)C)C1c1cccc(Cl)c1Cl (stereo not drawn)
active: [1] 26.6 µM | Aromatase (Homo sapiens) 29.8 µM
inactive: [3] | [5] | [6]

CCOC(=O)C1=C[C@]2(CC)CCCN3CCc4c(n1c1ccccc41)[C@@H]32
active: [1] 9.44 µM
not listed: [2] | [9]
inactive: all other assays above

CCN(CC)CCOC(=O)C(c1ccccc1)C1CCCCC1 (stereo not drawn)
active: [1] 26.6 µM
not listed: [2] | [9]
inactive: all other assays above

C/C=C/C=C/CO
inactive: [1] | [2] | [3] | [7] | Aromatase (Homo sapiens)

C[N+]1(C)CCC(OC(=O)C(O)(c2ccccc2)C2CCCC2)C1 (stereo not drawn)
inactive: [1] | [8] | [4] | [5] | [6] | [7]

COc1ccc(C(=O)c2ccc(OC)cc2O)c(O)c1
active: [4] 8.77 µM [fluorescent] | [5] 30.9 µM
not listed: [1] | [6]
inactive: all other assays above

CC1=CC[C@H](C(C)C)C=C1
not listed: [2] | [9]
inactive: all other assays above
